PI5P4K alpha inh: qHTS for Inhibitors of phosphatidylinositol 5-phosphate 4-kinase (PI5P4K); Phosphatidylinositol 5-phosphate 4-kinase type-2 alpha (Homo sapiens), P48426; PI5P4Kalpha enzyme, ADP-Glo luminescence, 60 min; active compounds read low; max response, %; hit rate 1.2% among 330,000; AID 652105, 2013; active = max response of -50% or lower; inconclusive = between -30% and -50%; inactive = -30% or higher; note: value at the top dose of about 77 µM; % is set by controls: 0 for no effect and ±100 for the full control effect
Target sequence (P48426 whole entry, looked up): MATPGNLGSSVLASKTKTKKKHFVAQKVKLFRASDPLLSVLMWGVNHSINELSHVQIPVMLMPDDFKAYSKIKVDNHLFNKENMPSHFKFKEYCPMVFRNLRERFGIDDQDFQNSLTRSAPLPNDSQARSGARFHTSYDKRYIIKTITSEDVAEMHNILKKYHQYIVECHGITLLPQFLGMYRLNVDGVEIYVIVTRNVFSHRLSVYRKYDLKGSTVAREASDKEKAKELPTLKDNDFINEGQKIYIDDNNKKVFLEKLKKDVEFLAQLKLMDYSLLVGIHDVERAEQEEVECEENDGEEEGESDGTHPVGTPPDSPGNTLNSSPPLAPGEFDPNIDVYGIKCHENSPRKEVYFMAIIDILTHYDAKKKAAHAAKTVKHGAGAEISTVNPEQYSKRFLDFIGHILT
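Controls without substrate or without enzyme flank wells where PI5P4Kalpha converts substrate using 5 microM ATP (final). Incubation lasts 60 minutes at room temperature; ADP formed is read by ADP-Glo luminescence.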
ALOX12 inh: Primary qHTS assay for inhibitors of human arachidonate 12S-lipoxygenase (ALOX12): Round 2; Polyunsaturated fatty acid lipoxygenase ALOX12 (Homo sapiens), P18054; purified 12hLO, xylenol orange hydroperoxide absorbance; Potency, µM (titrated, usually from 108 µM), for inactives: top-dose activity change, negative = inhibition, usual class: inhibitors; hit rate 1.1% among 580,000; note: potency is the fitted concentration of half-maximal effect; % is set by controls: 0 for no effect and ±100 for the full control effect
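Purified human 12hLO at 150 nM in 25 mM Hepes, 0.01% Triton X-100, pH 7.0, preincubated 15 min at room temperature with compound. Reaction started with 40 uM arachidonic acid, 30 min at room temperature. Hydroperoxide measured by Fe-xylenol orange, 573/405 nm absorbance ratio.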
POLH inh: qHTS for Inhibitors of Polymerase Eta. DNA polymerase eta (Homo sapiens), Q9Y253. recombinant Pol eta, fluorescent DNA replication assay. Potency, µM (series often up to 114 µM), for the others: top-dose activity change, negative = inhibition, usual class: inhibitors. hit rate 1.2% among 390,000; note: potency is the fitted concentration of half-maximal effect; % is set by controls: 0 for no effect and ±100 for the full control effect
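Pol eta (10 nM) was preincubated with compounds for 15 min at room temperature, after which fluorescent replication substrate (50 nM final) was added to start the reaction. Fluorescence was read kinetically at 0 and 10 min.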
Pol kappa inh: qHTS for Inhibitors of Polymerase Kappa | hit rate 0.53% among 400,000 | purified Pol kappa, fluorescent DNA synthesis assay, 10 min | Potency, µM (titrated, usually from 107 µM), without a hit: top-dose activity, negative = inhibition, usual class: inhibitors; note: potency is the fitted concentration of half-maximal effect; % is set by controls: 0 for no effect and ±100 for the full control effect
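First, compounds were pin-transferred onto 10 nM Pol kappa. After 15 min at room temperature, substrate was added to 50 nM final. Fluorescence was then measured kinetically at 0 and 10 min.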
POLB inh: qHTS Assay for Inhibitors of DNA Polymerase Beta; P06746; Pol beta primer extension/strand displacement, fluorescence kinetic; Potency, µM (titrated, usually from 114 µM), for inactives: top-dose activity change, negative = inhibition, actives largely listed as inhibitors; hit rate 1.3% among 340,000; AID 485314, 2010; note: potency is the fitted concentration of half-maximal effect; % is set by controls: 0 for no effect and ±100 for the full control effect
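Enzyme-only controls used 10 nM Pol beta; buffer lacking enzyme served as negative control. Compound preincubated 15 min, then 50 nM substrate added; 0 and 10 min reads at room temperature.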
Pol iota inh: qHTS for Inhibitors of Polymerase Iota; DNA polymerase iota (Homo sapiens), Q9UNA4; Pol iota fluorescent replication assay, 10 min; Potency, µM (doses to about 115 µM), for the others: at the top dose activity, negative = inhibition, usual class: inhibitors; hit rate 1% among 390,000; AID 588590, 2011; note: potency is the fitted concentration of half-maximal effect
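Fluorescent replication assay read twice, at 0 min and 10 min after adding 50 nM (final) substrate. Enzyme (10 nM) and compounds were first incubated 15 min at room temperature; enzyme-free buffer wells were negative controls.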
* marks the source's active call; other numbers are inactive results; ? = inconclusive; · = no result given; [ ] = another dose, or the depositor's remark. The list is not random: actives were taken first. Their share in the collection is about 2.9%. Unless noted, calls come from the whole dose curve; as a rule, active = well fitted inhibition curve with a large enough effect; inconclusive = small, poorly fitted or top-dose-only effect, or another doubt; inactive = no such curve, though single readings can be large or run the other way.

SMILES | PI5P4K alpha inh | ALOX12 inh | POLH inh | Pol kappa inh | POLB inh | Pol iota inh
COc1ccc(C(=O)NC(=S)Nc2ccc(S(=O)(=O)Nc3cc(OC)nc(OC)n3)cc2)cc1 | 1 | 7.1µM* | -4% | -7% | 44% | -9%
CCc1ccc(C2C(C#N)=C(N)SC(N)=C2C#N)s1 | -75* | · | ? | ? | -8% | ?
COc1ccc(-c2cc(C(=O)N3CCCC3)c3ccccc3n2)c(OC)c1 | · | 18µM* | · | · | · | ·
Cc1ccnc(NC(=O)c2sc3ccccc3c2Cl)c1 | -9 | -16% | -14% | -4% | 6% | 3%
Cc1ccc(C(=O)CC(=O)c2ccccc2)cc1 | 20 | 3% | 0% | -13% | 2% | -5%
O=C(Cn1ncc2c3ccccc3n(Cc3cccc(Cl)c3)c2c1=O)Nc1ccc(F)cc1F | · | ? | ? | ? | 22µM* | ?
O=C(CN1C(=O)NC2(CCCCC2)C1=O)N1CCN(S(=O)(=O)c2ccccc2)CC1 | 1 | 0% | -3% | 6% | -3% | 15%
COc1ccc(CN(C)C(=O)CSc2nc(-c3cccs3)nc3ccccc23)c(OC)c1OC | · | -2% | · | · | · | ·
Cc1ccnc(NS(=O)(=O)c2ccc(N3C(=O)c4c(Cl)c(Cl)c(Cl)c(Cl)c4C3=O)cc2)n1 | -29 | -12% | 79µM* | -12% | 1% | 92%
NS(=O)(=O)c1ccc(CCNC(=O)CNCCc2ccccc2)cc1 | 8 | 0.63µM* | -1% | -5% | 27% | ?
Cc1ccc(NC(=O)CSc2nc(-c3ccco3)nc3cc(=O)[nH]n23)cc1C | · | 0% | ? | ? | 40µM* | ?
C[C@H]1c2cccc(O)c2C(O)=C2C(=O)[C@]3(O)C(O)=C(C(N)=O)C(=O)[C@@H](N(C)C)C3[C@@H](O)C21 (some centres not stated) | 0 | -9% | -15% | -6% | · | -2%
Cc1cc(/C=C2/C(=N)N3C(c4ccccc4)=CSC3=NC2=O)c(C)n1-c1ccccc1 | ? | ? | -21% | -14% | 5% | 67%
O=C(Nc1cc(S(=O)(=O)N2CCOCC2)ccc1N1CCCCC1)c1ccc(Cl)cc1 | -26 | ? | -20% | 1% | · | 2%
O=C(O)C(c1c[nH]c2cc(F)ccc12)N1CCN(Cc2cccc3ccccc23)CC1 (configuration not stated) | · | 40µM* | · | · | · | ·
O=C(C1=C(O)C(=O)N(CC2CCCO2)C1c1ccc(Cl)cc1Cl)c1ccco1 (configuration not stated) | -1 | 40µM* | 1% | -1% | 2% | ?
COc1ccc(Br)cc1CSC(=N)N | 9 | ? | -10% | 0% | 4% | 40%
Cc1ccc(C(=O)NCCn2cc(SCC(=O)Nc3cc(C)on3)c3ccccc32)cc1 | 2 | 30% | -18% | 10% | 2% | -15%
CCCCc1cc2cc(C(=O)Nc3ccc(C)cc3)ccc2nc1Cl | · | -4% | · | · | · | ·
CCC(CC)(CC(=O)Nc1ccccc1NS(=O)(=O)c1ccc(F)cc1)C(=O)O | · | 2% | · | · | · | ·
CCc1nnc(NS(=O)(=O)c2ccc(NC(=O)/C=C/C(=O)O)cc2)s1 | 0 | -105% | 19% | -13% | 46% | ?
CCCc1cc(=O)oc2cc(OS(=O)(=O)c3cc(Br)ccc3OCC)ccc12 | · | -17% | · | · | · | ·
Cc1ccccc1-c1nnc2sc(NC(=O)c3ccc(F)cc3)nn12 | · | 32µM* | · | · | · | ·
COc1ccc(-c2nc(NC(=O)c3ccco3)sc2C)cc1 | -6 | ? | -6% | · | · | ·
CN1CCc2cc3c(c4c2[C@H]1[C@H](O)c1ccccc1-4)OCO3 | 7 | -19% | -24% | ? | 45µM* | ?
COc1ccc(/C=C(\C#N)C(=O)C(C)(C)C)c(OC)c1 | · | -6% | · | · | · | ·
Cc1cnc(NC(=O)CCc2ncc(-c3ccc(C)c(C)c3)o2)s1 | · | 4% | · | · | · | ·
O=C(COc1ccccc1/C=C1\SC(=S)NC1=O)Nc1ccc(F)cc1 | -21 | 3% | ? | -17% | · | ?
